The values below come from ChEMBL document CHEMBL1157539, “Thousands of chemical starting points for antimalarial lead identification” (Nature, 2010).

Type in all cases: functional
Assay [1] relates to Plasmodium falciparum. Kind of assay: GSK_TCMDC: Inhibition of Plasmodium falciparum 3D7 in whole red blood cells, using parasite LDH activity as an index of growth. Test compounds present at 2uM.
In assay [2] the test system is Plasmodium falciparum. Put plainly: GSK_TCMDC: Inhibition of Plasmodium falciparum Dd2 in whole red blood cells, using parasite LDH activity as an index of growth. Test compounds present at 2uM.
The test system of a further assay is HepG2. Put plainly: GSK_TCMDC: Percent inhibition of human HepG2 cell line. Test compounds present at 10uM.

Consider `Cc1c(-c2cccc(C(C)(C)NC3CCN(Cc4ccccc4)CC3)c2)cnc(N)c1C.Cl`, for which the Inhibition in the assay with Plasmodium falciparum [1] is reported as 100%; in the assay with Plasmodium falciparum [2], 39%; with HepG2 it was 14%.

For the molecule `Cn1nc(-c2ccc(NC(=O)Nc3cc(C(F)(F)F)ccc3F)c(F)c2)c2cnc(NCCCn3ccnc3)nc21.O=C(O)C(F)(F)F`, the values for the Inhibition in the assay with Plasmodium falciparum [1], in the assay with Plasmodium falciparum [2] and in the assay with HepG2 were 100%, 97% and 45%, respectively.

Take `CCC(C)NCCC(c1ccccc1)c1ccccc1O.Cl` (stereo not given): the values for the Inhibition in the assay with Plasmodium falciparum [1], in the assay on Plasmodium falciparum [2] and in the assay on HepG2 were 97%, 74% and 4%, respectively.

For `CN(C)C(CNC(=O)c1cc(-c2ccncc2)c(-c2ccc(Cl)c(O)c2)o1)c1ccccc1.O=C(O)C(F)(F)F` (stereo not given), the results for the Inhibition in the assay on Plasmodium falciparum [1], in the assay on Plasmodium falciparum [2] and in the assay with HepG2 were 91%, 28% and 28%, respectively.

As for `Cl.c1ccc(COc2ccc(Nc3ncnc4cnc(-c5ccc(CN6CCCCC6)o5)cc34)cc2)cc1`, the Inhibition in the assay with Plasmodium falciparum [1] was 90%; in the assay on Plasmodium falciparum [2], 13%; in the assay on HepG2, 0%.

`COc1ccc(-c2ncnc(C(F)(F)F)c2-c2ccc(Cl)cc2)c(O)c1`: the Inhibition was 100% in the assay on Plasmodium falciparum [1], 22% in the assay with Plasmodium falciparum [2] and 1% with HepG2.

For `Fc1ccc2[nH]c(-c3cccc(-c4cccc(CN5CCN(c6cnccn6)CC5)c4)c3)nc2c1.O=C(O)C(F)(F)F`, the Inhibition with Plasmodium falciparum [1] amounted to 93%; in the assay with Plasmodium falciparum [2], 35%; in the assay with HepG2, 17%.

With `COc1cccc(Nc2nc(NCCO)c3ccccc3n2)c1.Cl`, the Inhibition in the assay on Plasmodium falciparum [1] was 99%; in the assay with Plasmodium falciparum [2] it was 88%; in the assay with HepG2, 1%.

As for `CC(C)Sc1nc(-c2ccccc2)nc2c1COC(C)(C)C2`, the Inhibition amounted to 98% in the assay with Plasmodium falciparum [1], 41% in the assay on Plasmodium falciparum [2] and 2% in the assay with HepG2.

As for `OCCN1CCN(C(=S)Nc2ccccc2)CC1`, the Inhibition in the assay with Plasmodium falciparum [1] is 97%; in the assay on Plasmodium falciparum [2] it was 7%; in the assay on HepG2, 6%.

`COc1ccc(OCCCN2CCCCC2)cc1S(=O)(=O)c1ccc(OCc2ccc(C(F)(F)F)cc2)cc1.Cl`: the Inhibition stood at 94% in the assay on Plasmodium falciparum [1], 8% in the assay on Plasmodium falciparum [2] and 52% in the assay on HepG2.

For the molecule `COc1ccc(CCc2ccc(-c3c(C)[nH]c(C)c(Cl)c3=O)cc2)cc1`, the Inhibition came to 98% in the assay on Plasmodium falciparum [1], 97% in the assay with Plasmodium falciparum [2] and 0% in the assay with HepG2.

For `O=C(O)C(F)(F)F.c1ccc(CNCc2cccc(-c3csc(-c4nc5ccccc5[nH]4)c3)c2)cc1`, the results for the Inhibition in the assay with Plasmodium falciparum [1], in the assay with Plasmodium falciparum [2] and in the assay with HepG2 were 100%, 54% and 24%, respectively.

Take `O=C(NCc1cccc(C(F)(F)F)c1)[C@@H]1CCCN1C(=O)c1ccc(O)c(-c2ccc(Cl)c(Cl)c2)c1`: the Inhibition with Plasmodium falciparum [1] is recorded as 99%; with Plasmodium falciparum [2], 97%; in the assay on HepG2, 0%.

For the molecule `COc1ccc(CN2CCC(NCc3ccc(C(F)(F)F)cc3)CC2)cc1.O=C(O)C(F)(F)F`, the results for the Inhibition in the assay with Plasmodium falciparum [1], with Plasmodium falciparum [2] and in the assay with HepG2 were 97%, 0% and 37%, respectively.

On to `Br.CC1(C)NC(N)=NC(=N)N1OCCc1ccc(N)cc1`, for which the Inhibition stood at 93% with Plasmodium falciparum [1], 95% with Plasmodium falciparum [2] and 65% with HepG2.

Turning to `O=C(O)C(F)(F)F.O=C1CCCN1CCCNCc1ccc(-c2cccc(-c3nc4cc(C(F)(F)F)ccc4[nH]3)c2)cc1`, the results for the Inhibition with Plasmodium falciparum [1], in the assay on Plasmodium falciparum [2] and in the assay with HepG2 were 100%, 98% and 14%, respectively.

Turning to `COc1ccc2nccc([C@@H](O)CNCCCN(C)CCOc3cc(F)cc(F)c3)c2c1.O=C(O)C(=O)O`, the results for the Inhibition in the assay with Plasmodium falciparum [1], in the assay on Plasmodium falciparum [2] and in the assay with HepG2 were 99%, 58% and 11%, respectively.

`Cc1cc(N[C@@H](CC(C)C)C(=O)NCCOc2ccccc2)nc(NCCc2ccc(F)cc2)n1.O=C(O)C(F)(F)F`: the figures for the Inhibition in the assay on Plasmodium falciparum [1], in the assay with Plasmodium falciparum [2] and in the assay on HepG2 were 95%, 54% and 25%, respectively.

For `CN(CCN)Cc1ccc(-c2ccc(-c3nc4cc(F)ccc4[nH]3)s2)cc1.O=C(O)C(F)(F)F`, the values for the Inhibition in the assay with Plasmodium falciparum [1], in the assay on Plasmodium falciparum [2] and in the assay on HepG2 were 96%, 81% and 31%, respectively.

With `Cc1ccc(C2CCN(CCCCNC(=O)c3ccc(-c4ccc(C#N)cc4)cc3)CC2)c(O)c1`, the Inhibition in the assay on Plasmodium falciparum [1] worked out at 100%; in the assay with Plasmodium falciparum [2], 90%; in the assay with HepG2 it was 45%.

Turning to `Cc1cc(-c2ccc(NC(=O)N3CCc4cc(Br)c(N5CCN(C)CC5)cc43)cc2)cc(C)n1`, the Inhibition was found to be 92% with Plasmodium falciparum [1], 4% with Plasmodium falciparum [2] and 29% in the assay with HepG2.

As to `Br.CCCC1N=C(N)N=C(N)N1c1ccc(OC)cc1` (stereo not given), the Inhibition turned out to be 96% in the assay on Plasmodium falciparum [1], 4% in the assay on Plasmodium falciparum [2] and 0% in the assay with HepG2.

As for `COc1cc(Br)c(NC(=O)Nc2ccc(C(F)(F)F)c(O[C@@H]3CCN(C)C3)c2)cc1OC.Cl`, the results for the Inhibition with Plasmodium falciparum [1], in the assay on Plasmodium falciparum [2] and in the assay with HepG2 were 97%, 27% and 10%, respectively.

As for `O=C(Cc1ccc[n+]([O-])c1)Nc1cccc(-c2cccc(-c3nc4cc(C(F)(F)F)ccc4[nH]3)c2)c1`, the Inhibition in the assay with Plasmodium falciparum [1] was 92%; in the assay on Plasmodium falciparum [2] it was 99%; with HepG2 it was 41%.

Consider `O=C(NCC1CCC(C(=O)NC2CCCc3ccccc32)CC1)c1ccc(O)c(-c2cccc([N+](=O)[O-])c2)c1` (stereo not given), for which the Inhibition in the assay with Plasmodium falciparum [1] was 99%; in the assay on Plasmodium falciparum [2], 97%; in the assay on HepG2, 2%.

Turning to `COc1cc(CCOc2c(C)nc(N)nc2N)cc(OC)c1OC.Cl`, the results for the Inhibition in the assay with Plasmodium falciparum [1], in the assay on Plasmodium falciparum [2] and in the assay on HepG2 were 93%, 0% and 59%, respectively.

Turning to `CN(C)c1ccc(CN2CCC(NC(=O)c3ccc(-c4ccccc4F)s3)CC2)cc1.O=C(O)C(F)(F)F`, the Inhibition came out at 86% in the assay on Plasmodium falciparum [1], 27% in the assay on Plasmodium falciparum [2] and 41% in the assay with HepG2.

In the case of `CC1CCN(CC[C@H]2CCCN2S(=O)(=O)c2cccc(NC(=O)Nc3ccc(C(F)(F)F)cc3)c2)CC1`, the Inhibition in the assay on Plasmodium falciparum [1] was determined as 100%; with Plasmodium falciparum [2], 41%; in the assay with HepG2, 12%.

For the molecule `COc1ccc(C(=O)N2CCc3cc4nccc(N5CCN6CCC[C@H]6C5)c4cc32)cc1`, the Inhibition is recorded as 98% in the assay with Plasmodium falciparum [1], 50% in the assay on Plasmodium falciparum [2] and 1% in the assay on HepG2.

The Inhibition is how much of the control response was suppressed.
